Bioassay records: PubChem, National Center for Advancing Translational Sciences (NCATS)
Chronic BCR inh = blocks chronic active B-cell receptor signaling; AID 493014; Potency, µM (titrated, usually from 46.1 µM), without a hit: top-dose activity change, negative = inhibition, usual class: inhibitors; 340,000 tested, 0.05% active; ABC-DLBCL IkBa-CBG/CBR reporter, luminescence ratio, 4 h; active = well fitted inhibition curve with a large enough effect in the signal ratio, with a control signal flat, not every such curve was filed as active; inconclusive = small, poorly fitted or top-dose-only effect, or effect the other way, or a change in a side signal; the % refers to the signal ratio;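 also: potency is read from the fitted curve at half-maximal effect; plate controls were basal doxycycline-induced cells for no effect and cells given 10 µM MG132 for full effect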
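TMD8 human ABC-DLBCL cells with doxycycline-inducible IκBα–green luciferase fusion and unfused red luciferase, in 0.5% FBS medium; compounds up to 46 uM, 4 h at 37C. Green/red luminescence ratio, filter-overlap corrected, fitted to concentration-response curves.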
PI4K2A inh = PI4K2A (human) kinase inhibition. Q9BTU6. purified PI4K2A, ADP-Glo luminescence, 1 h; stronger effect = lower value. activity change, negative = inhibition, % at 76.9 µM. 420,000 tested, 0.13% active. AID 1346378; in the data active = activity change below about -50%; inconclusive = mostly about -30% to -49%;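 also: -100% = wells without enzyme as full effect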
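ADP-Glo luminescence measured ADP generated by PI4K2A enzyme (4 ug/mL before mixing) with 1.2 mM PI substrate (pre-mix) and 300 microM ATP (pre-mix). Tris pH7.5 buffer with MgCl2, Triton X-100; 1 h reaction at ambient temperature.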
Tb PFK block = inhibitors of T. brucei phosphofructokinase; T. brucei PFK, ADP-Glo luminescence; Potency, µM (series often up to 57.5 µM), inactives show at the top dose activity, negative = inhibition, usual class: inhibitors; AID 485367; 330,000 tested, 0.17% active;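 also: potency is read from the fitted curve at half-maximal effect; 0% = uninhibited 1x PFK enzyme wells and -100% = no-enzyme wells; nearly all actives have a fitted effect of over 60% in size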
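ADP-Glo luminescence quantified ADP after 45 min at room temperature, with 1.25 nM T. brucei PFK, 0.1 mM ATP and 0.5 mM fructose-6-phosphate in pH 8.0 TEA buffer. qHTS titrations up to 57 µM; curves classified by quality.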
Tb PGK inh = blocks T. brucei phosphoglycerate kinase; PGK/GAPDH coupled, Kinase-Glo luminescence, 60 min; P07378; Potency, µM (top dose mostly 57.5 µM), inactives show top-dose activity change, negative = inhibition, hits mostly inhibitors; AID 602233; 380,000 tested, 0.043% active; also: potency is read from the fitted curve at half-maximal effect; nearly all actives have a fitted effect of over 60% in size
Target sequence (P07378 whole entry, looked up): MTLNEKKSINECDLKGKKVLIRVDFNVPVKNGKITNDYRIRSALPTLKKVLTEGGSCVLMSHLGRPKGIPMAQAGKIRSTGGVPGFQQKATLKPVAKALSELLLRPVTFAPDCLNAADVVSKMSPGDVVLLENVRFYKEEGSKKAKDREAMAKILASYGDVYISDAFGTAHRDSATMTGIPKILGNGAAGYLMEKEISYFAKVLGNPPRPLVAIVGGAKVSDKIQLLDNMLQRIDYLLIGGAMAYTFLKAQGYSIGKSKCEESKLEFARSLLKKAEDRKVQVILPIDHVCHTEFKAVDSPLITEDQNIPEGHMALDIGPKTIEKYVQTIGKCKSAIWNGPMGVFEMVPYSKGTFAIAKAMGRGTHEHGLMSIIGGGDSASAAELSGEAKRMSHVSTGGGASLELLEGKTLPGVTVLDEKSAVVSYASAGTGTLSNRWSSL
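Luminescent ATP detection (Kinase-Glo Plus) follows a 60-minute room-temperature incubation, with wells lacking PGK as controls. Buffer: 100 mM TEA (pH 7.6), 5 mM MgCl2, 0.01% Tween-20. Coupling enzyme GAPDH (100 nM final) supplies unstable 1,3-BPG in-well.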
Pin1 inhibitor = inhibitors of human Pin1 | Q13526 | Pin1 FP peptide displacement, HiFluor488, 10 min | Potency, µM (top dose mostly 115 µM), for inactives: at the highest dose activity, negative = inhibition, actives largely listed as inhibitors | 390,000 tested, 0.009% active | AID 504891; active = well fitted inhibition curve with a large enough effect in the polarisation, with a control signal flat, not every such curve was filed as active; inconclusive = small, poorly fitted or top-dose-only effect, or effect the other way, or a change in a side signal; inactive = no such curve, though single readings can be large or run the other way; the % refers to the polarisation; also: potency is read from the fitted curve at half-maximal effect
Target sequence (Q13526 whole entry, looked up): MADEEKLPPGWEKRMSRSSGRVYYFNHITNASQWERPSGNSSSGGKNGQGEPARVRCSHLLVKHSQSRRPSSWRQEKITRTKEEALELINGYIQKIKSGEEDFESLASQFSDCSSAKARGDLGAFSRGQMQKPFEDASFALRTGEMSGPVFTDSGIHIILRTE
Starred values were filed as active, the others as inactive. This is a sample that favours compounds with a hit; in the whole collection about 0.34% have one here. Unless noted, calls follow the shape of the dose curve; as a rule, active = well fitted curve in the direction sought with a large enough effect; inconclusive = small, poorly fitted or top-dose-only effect, or another doubt; inactive = no such curve, though single readings can be large; an effect the other way counts as inactive or inconclusive. Unless noted, % is scaled to controls: 0 for no effect and ±100 for the full control effect.

`COc1ccc(C=C2CCc3ccccc3C2=O)cc1` gave PI4K2A inh -83*.
`O=C(Nc1cccc2ccccc12)c1cc2c(cc1Br)OCO2` gave Chronic BCR inh 11µM*, PI4K2A inh -2, Tb PFK block -3%, Tb PGK inh -11% and Pin1 inhibitor 1%.
Cc1cc(F)ccc1NCc1ccccc1[N+](=O)[O-] was read as Chronic BCR inh 4%, PI4K2A inh 4, Tb PFK block -3%, Tb PGK inh -2% and Pin1 inhibitor -2%.
Screening CCc1cccc(NC(=O)CN2C(=O)CCc3cc(S(=O)(=O)N4CCOCC4)ccc32)c1 returned PI4K2A inh -3, Tb PGK inh -8% and Pin1 inhibitor 0%.
`O=C(O)c1ccccc1` gave Chronic BCR inh 0%, PI4K2A inh 3, Tb PFK block 7%, Tb PGK inh 0% and Pin1 inhibitor -2%.
For CCc1cc2c(s1)c1cnn(Cc3ccccc3F)c(=O)c1n2C the results were Pin1 inhibitor 0%.
Screening CC1(C)O[C@@H]2[C@H](O1)[C@@H](CO)O[C@H]2n1cnc2c(N)ncnc21 returned Chronic BCR inh 0%, PI4K2A inh -52*, Tb PFK block 3%, Tb PGK inh -8% and Pin1 inhibitor 6%.
Screening CN1CCN(C(=O)CCCOc2cc(=O)n(C)c3ccccc23)CC1 returned Chronic BCR inh 26µM*, PI4K2A inh 0, Tb PFK block -5%, Tb PGK inh -10% and Pin1 inhibitor 2%.
For O=C(c1ccc(F)cc1)c1cc2ccc(O)cc2oc1=O the results were Chronic BCR inh inconclusive, PI4K2A inh -88*, Tb PFK block -17%, Tb PGK inh inconclusive and Pin1 inhibitor -3%.
`N#C/C(=C\c1ccc(-c2cc(Cl)ccc2Cl)o1)C(=O)Nc1cccc2ncccc12` gave PI4K2A inh -53*.
`NC(=O)C1CCN(c2ncc(-c3ccc4c(c3)OCCO4)s2)CC1` gave Pin1 inhibitor -3%.
Cc1cc2c(s1)c1cnn(Cc3cc(F)c(F)c(F)c3F)c(=O)c1n2C was read as Pin1 inhibitor 2%.
Screening COc1ccc(-c2cn3cc(C(=O)NN)ccc3n2)cc1 returned Chronic BCR inh inconclusive, PI4K2A inh -72*, Tb PFK block 0%, Tb PGK inh -5% and Pin1 inhibitor 0%.
Screening COc1cc(/C=C/c2ccc(O)cc2)cc(OC)c1 returned Chronic BCR inh 13µM*, PI4K2A inh 0, Tb PFK block 2%, Tb PGK inh inactive and Pin1 inhibitor -1%.
Screening Nc1cc(=O)[nH]c(SCC(=O)Nc2ccc3c(c2)CCC3)n1 returned Chronic BCR inh -11%, PI4K2A inh -10, Tb PFK block -3%, Tb PGK inh -10% and Pin1 inhibitor 7%.
For NC(=O)c1ccc(NC(=O)COC(=O)c2cc3c(s2)CCC3)cc1 the results were Chronic BCR inh -3%, PI4K2A inh -4, Tb PFK block inconclusive, Tb PGK inh -28% and Pin1 inhibitor 41%.
For NC(N)=Nc1ccc2[nH]c3c(c2c1)C[C@@]1(O)[C@H]2Cc4ccc(O)c5c4[C@@]1(CCN2CC1CC1)[C@H]3O5 the results were Chronic BCR inh 23µM*, PI4K2A inh -17, Tb PFK block inconclusive, Tb PGK inh -3% and Pin1 inhibitor inconclusive.
`CC1(C)CCC2=C(O1)c1ccccc1C(=O)C2=O` gave PI4K2A inh -52*.
O=c1c2c(-c3ccccc3)csc2ncn1/N=C/c1cn(-c2ccccc2)nc1-c1cccs1 was read as Pin1 inhibitor -13%.
Nc1ccc(N2CCOCC2)c2nonc12 was read as Chronic BCR inh 4%, PI4K2A inh -60*, Tb PFK block 13% and Tb PGK inh 1%.
`Cn1cc(/C=N/n2cnc3scc(-c4ccc(Cl)cc4)c3c2=O)c2ccccc21` gave Chronic BCR inh 3.5µM*, PI4K2A inh -2, Tb PFK block 2%, Tb PGK inh -3% and Pin1 inhibitor 14%.
For CC(=O)c1cccc(NC(=O)c2cc(-c3ccc4c(c3)OCCO4)on2)c1 the results were PI4K2A inh 0, Tb PGK inh 0% and Pin1 inhibitor 7%.
`COC(=O)C(N)Cc1ccc(O)c(O)c1` (centres undefined) gave Chronic BCR inh inconclusive, PI4K2A inh 2, Tb PFK block 1%, Tb PGK inh 1% and Pin1 inhibitor inconclusive.
COc1cc2ncnc(N(C)Cc3csc(C)n3)c2cc1-c1ccc2c(c1)OCO2 was read as Pin1 inhibitor 6%.
For Nc1ccc(C(=O)N/N=C/c2cn(Cc3ccc(F)cc3)c3ccccc23)cc1 the results were Chronic BCR inh inconclusive, PI4K2A inh 0, Tb PFK block 1%, Tb PGK inh 2% and Pin1 inhibitor -8%.
For O=C1C(=Cc2ccc(F)cc2)CCc2ccccc21 the results were PI4K2A inh -73*.
`COc1ccccc1Nc1ccc2c(O)cc(S(=O)(=O)O)cc2c1` gave PI4K2A inh -59*, Tb PGK inh 22µM* and Pin1 inhibitor 21µM*.
CCOC(=O)N1CCN(c2cc(NCCC(=O)O)c3c4c(onc24)-c2ccccc2C3=O)CC1 was read as Chronic BCR inh inconclusive, PI4K2A inh -57*, Tb PFK block -17%, Tb PGK inh inconclusive and Pin1 inhibitor inconclusive.
O=C(N/N=C/c1cn(Cc2cccc(F)c2)c2ccccc12)c1cc(O)cc(O)c1 was read as Chronic BCR inh inconclusive, PI4K2A inh -22, Tb PFK block inconclusive and Tb PGK inh 4.5µM*.
`C=CC(=O)N1C/C(=C/c2ccc(F)cc2)C(=O)/C(=C\c2ccc(F)cc2)C1` gave PI4K2A inh -13, Tb PGK inh 10µM* and Pin1 inhibitor inconclusive.
For O=S1(=O)CCN(Cc2cccc(C(F)(F)F)c2)CC1 the results were Chronic BCR inh 2%, PI4K2A inh -11, Tb PFK block -3%, Tb PGK inh -5% and Pin1 inhibitor -2%.
For [O-][n+]1cccc(/C(Cl)=N/OC[C@@H](O)CN2CCCCC2)c1 the results were PI4K2A inh 2.
